Source: PubChem BioAssay AID1220 (Sanford-Burnham Center for Chemical Genomics, 2008)
The campaign covered roughly 190,000 compounds. About 1,300 (0.68%) were called active. Cut-off read from the data, not from the text of the source: active = inhibition above about 50%; inactive = the rest. For the sample, actives were picked, then their nearest neighbours and some compounds at random.

These compounds were tested against Mannose-6-phosphate isomerase (Homo sapiens) (UniProt P34949) (assay: human PMI inhibitors, high substrate, primary screen, biochemical, fluorescence intensity, high mannose 6-phosphate (AID 1220)). Conditions: recombinant PMI enzyme, coupled fluorescence intensity; at 20 µM; stronger effect = higher value.
Sequence of Mannose-6-phosphate isomerase (Homo sapiens) (P34949 whole entry, looked up): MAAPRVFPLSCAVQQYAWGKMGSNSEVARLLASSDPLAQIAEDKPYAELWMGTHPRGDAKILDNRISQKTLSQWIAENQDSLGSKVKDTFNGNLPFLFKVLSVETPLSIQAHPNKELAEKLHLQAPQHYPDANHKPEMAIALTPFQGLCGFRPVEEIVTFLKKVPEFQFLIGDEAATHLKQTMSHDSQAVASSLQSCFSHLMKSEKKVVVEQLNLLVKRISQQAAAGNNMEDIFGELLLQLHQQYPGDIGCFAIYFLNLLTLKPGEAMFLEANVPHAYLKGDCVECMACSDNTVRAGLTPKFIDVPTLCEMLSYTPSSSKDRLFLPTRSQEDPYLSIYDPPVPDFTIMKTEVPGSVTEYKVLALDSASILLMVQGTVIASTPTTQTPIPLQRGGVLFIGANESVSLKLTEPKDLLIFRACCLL
In the case of `Cc1cccc(NC(=O)N2CCCC2)c1`, the inhibition is reported as -7.3% (inactive). In the case of `CN1CCN(c2ccc([N+](=O)[O-])c3cccnc23)CC1`, the inhibition is reported as 63.5% (active). `O=C1NC(=O)N(Cc2ccccc2)C(=O)/C1=C/N1CCCc2ccccc21` was tested, and the inhibition was 6% (inactive). `O=C(Cn1cnc2sc3c(c2c1=O)CCCC3)NCCC(=O)N1CCC2(CC1)OCCO2` was tested, and the inhibition was 1.1% (inactive). For `CC(=O)OC1(c2ccccc2)CCN(C)C(C)C1C` (stereo not drawn), the inhibition was -7.2% (inactive). For `CCN1CCN(c2cc(N3CCCC3)c([N+](=O)[O-])cc2F)CC1`, the inhibition was 25.4% (inactive). With `COCCCn1c(N)c(C(=O)NCCC(C)C)c2nc3ccccc3nc21` the inhibition was 63.7% (active). `CCOCCCn1c(N)c(C(=O)Nc2sc3c(c2C(=O)OC)CCCC3)c2nc3ccccc3nc21` was tested, and the inhibition was 62.1% (active). For `COC(=O)CC1=C(C(=O)OC)C2(C(=O)Nc3c(C)cccc32)C(C#N)=C(N)O1` (stereo not drawn), the inhibition was 4.4% (inactive). `CCOC(=O)C1=C(C)OC(N)=C(C#N)C12C(=O)Nc1ccc(C)cc12` (stereo not drawn) was tested, and the inhibition was -2.3% (inactive). For `CNC(=O)Oc1cccc(-c2cn3cc(Cl)ccc3n2)c1`, the inhibition was 3% (inactive). `COc1ccc(C(C)=O)cc1CC(C(=O)c1ccc(C)cc1)N(C)C` (stereo not drawn) was tested, and the inhibition was 4.6% (inactive). In the case of `CCN(CC)c1ccc(N=Cc2c(O)n(CCC3=CCCCC3)c(=O)[nH]c2=O)cc1`, the inhibition is reported as 58.1% (active). For `CCCCNC(=O)c1c(N)n(Cc2ccc3c(c2)OCO3)c2nc3ccccc3nc12`, the inhibition was 69.1% (active). In the case of `CCOc1ccccc1-n1c(O)c(C=NCCCN(CC)CC)c(=O)[nH]c1=O`, the inhibition is reported as -2.3% (inactive). `CN1CCN(c2ccc(S(C)(=O)=O)cc2[N+](=O)[O-])CC1` was tested, and the inhibition was -13.1% (inactive). For `O=[N+]([O-])[N-][n+]1cnn(Cc2ccccc2)c1`, the inhibition was -10.9% (inactive). With `N#Cc1cc2c(nc1SCC(=O)Nc1ccc(Cl)cc1)C1CCN2CC1` the inhibition was -2.2% (inactive). With `CCC(=Nc1ccc(OC)cc1OC)c1c(O)[nH]c(=O)[nH]c1=O` the inhibition was 30.1% (inactive). With `Cc1cc(N2CCCC2)ccc1C=C(C#N)C#N` the inhibition was 7.1% (inactive). With `CC(=O)NC1C(OC(=O)Cc2ccccc2)OC(COC(C)=O)C(OC(C)=O)C1OC(C)=O` (stereo not drawn) the inhibition was -6% (inactive). `CCC(=O)N1CC(=O)Nc2ccc(Br)cc2C1c1ccccc1` (stereo not drawn) was tested, and the inhibition was 2.3% (inactive). For `O=C1C(=O)c2cccc3cccc1c23`, the inhibition was 44.3% (inactive). For `COc1cc(CN2CCCC(C(=O)c3sccc3C)C2)cc(Cl)c1O` (stereo not drawn), the inhibition was 14% (inactive). In the case of `CN1C(=O)C(Cc2cccc3ccccc23)C(=O)N(C)C1=O`, the inhibition is reported as -9.1% (inactive). `C(#CCN1CCOCC1)COC/C=C/c1ccccc1` was tested, and the inhibition was -8.9% (inactive). For `CCC(C)NC(=O)c1c(N)n(Cc2ccc3c(c2)OCO3)c2nc3ccccc3nc12` (stereo not drawn), the inhibition was 61.1% (active). For `COc1ccc(NC2(C#N)CCCCC2)cc1`, the inhibition was 52.7% (active). With `COc1ccc(CCn2c(O)c(C=NCc3ccc4c(c3)OCO4)c(=O)[nH]c2=O)cc1OC` the inhibition was 8.6% (inactive). With `CCOP(=O)(OCC)C(c1ccccc1)N(C)C=O` (stereo not drawn) the inhibition was 1.8% (inactive). `CC(C)CCn1c(N)c(C(=O)NCc2cccs2)c2nc3ccccc3nc21` was tested, and the inhibition was 59.5% (active). In the case of `O=C(NC[P+](=O)O)OCc1ccccc1`, the inhibition is reported as -7% (inactive). For `CN1C(=O)N(C)C(=O)C2(Sc3ccccc3C2=O)C1=O`, the inhibition was -1.5% (inactive).
